Our source for the max response, negative = inhibition and Potency values is PubChem BioAssay AID720504 (National Center for Advancing Translational Sciences (NCATS), 2013).

About 10,000 (2.8%) of roughly 360,000 compounds were called active. About 4% were inconclusive and are not listed. This excerpt belongs to a sample that is enriched for actives. Unmarked numbers belong to inactive results. The call rests on the fitted dose curve; in most records, active means well fitted inhibition curve with a large enough effect; inconclusive means small, poorly fitted or top-dose-only effect; inactive means flat fitted curve, though single readings scatter.
On the % scale 0 is the no-effect control and ±100 the full control effect; potency means the concentration at half of the fitted maximal effect.

Serine/threonine-protein kinase PLK1 (Homo sapiens), sequence (P53350 whole entry, looked up, the tested form may be a part): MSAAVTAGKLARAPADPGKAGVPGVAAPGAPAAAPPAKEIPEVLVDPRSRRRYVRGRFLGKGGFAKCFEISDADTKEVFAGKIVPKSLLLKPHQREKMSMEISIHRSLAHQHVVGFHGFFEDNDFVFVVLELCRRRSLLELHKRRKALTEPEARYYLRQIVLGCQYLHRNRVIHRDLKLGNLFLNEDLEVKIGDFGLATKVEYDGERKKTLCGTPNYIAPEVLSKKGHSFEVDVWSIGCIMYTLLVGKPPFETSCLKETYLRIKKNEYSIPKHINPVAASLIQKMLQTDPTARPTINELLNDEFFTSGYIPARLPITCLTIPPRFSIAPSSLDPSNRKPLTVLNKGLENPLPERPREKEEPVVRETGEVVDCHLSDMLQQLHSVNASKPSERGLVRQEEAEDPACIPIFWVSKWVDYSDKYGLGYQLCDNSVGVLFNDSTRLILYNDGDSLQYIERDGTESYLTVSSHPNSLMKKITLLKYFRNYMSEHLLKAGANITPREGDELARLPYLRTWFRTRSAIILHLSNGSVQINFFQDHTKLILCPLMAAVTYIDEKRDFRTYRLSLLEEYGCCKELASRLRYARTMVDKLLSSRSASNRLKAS

This experiment addresses Serine/threonine-protein kinase PLK1 (Homo sapiens) (UniProt P53350). As to the kind of experiment: qHTS for Inhibitors of PLK1-PDB (polo-like kinase 1 - polo-box domain): Primary Screen. Further: nearly all actives have a fitted effect of over 65% in size. On max response, negative = inhibition: series mostly up to about 57 µM. The conditions noted are these: Plk1 PBD binding of FITC phosphopeptide, fluorescence polarization.
`COC(=O)CNC(=O)c1ccccc1[N+](=O)[O-]`: the max response, negative = inhibition was -2.66%. In the case of `CCCCc1nc2ccc(F)cc2cc1C`, the max response, negative = inhibition was -7.86%.

Consider `Cc1ccc(C(=O)Nc2nc(N)n(-c3ccccc3)n2)cc1`, for which the max response, negative = inhibition was -8.25%.

For `Cn1nc(N)c2ncc(C(Cl)(Cl)Cl)nc21`, the max response, negative = inhibition was -4.91%. In the case of `Cc1ccc(-n2c(SCC(=O)Nc3ccc4c(c3)OCO4)nnc2-c2ccoc2C)cc1`, the Potency was 23.8 µM (active). Take `CN(CC(=O)Nc1ccc(F)cc1)C(=O)c1ccc(-c2ccc(Cl)cc2)o1`: the max response, negative = inhibition is -3.69%.

As to `O=c1[nH]c2ccccc2s1`, the max response, negative = inhibition is -9.39%.

On to `COc1ccc(OC)c(Nc2nc(-c3ccc(O)c(O)c3)cs2)c1`, for which the Potency was 29.9 µM (active). For the compound `CCOC(=O)[C@]12CCC=C1N(Cc1ccco1)C(=O)[C@H](CC(=O)NCc1cccc(C(F)(F)F)c1)C2`, the max response, negative = inhibition is -26%.

With `Clc1ccc(-c2cccc3nccn23)cc1`, the max response, negative = inhibition was -1.38%.

On to `CCC(Oc1ccccc1)C(=O)OCC(=O)Nc1c(C)nn(-c2ccccc2)c1C` (stereo not drawn), for which the max response, negative = inhibition is -0.819%.

Turning to `O=C(Nc1ccccc1-c1nnn(CC(=O)N2CCN(c3ccccc3)CC2)n1)c1cccs1`, the max response, negative = inhibition was -6.64%. `CCCOC(=O)c1ccc(N2C(=O)c3ccccc3C2=O)cc1`: the max response, negative = inhibition was -2.78%. In the case of `Cc1ccc2[nH]cc(CCCN3C(=O)c4ccccc4C3=O)c2c1`, the Potency is 29.9 µM (active). `COc1ccc(NC(=O)N(C)C[C@H]2Oc3ccc(NC(=O)C4CC4)cc3C(=O)N([C@H](C)CO)C[C@@H]2C)cc1`: the max response, negative = inhibition was -15.8%.

As for `c1ccc(Cc2ccc(OCCn3ccnc3)cc2)cc1`, the max response, negative = inhibition is 4.09%.

Turning to `COc1ccccc1C1C(C#N)=C(N)Oc2c1c(-c1ccccc1)nn2-c1ccccc1` (stereo not drawn), the max response, negative = inhibition was -0.276%. Same read-out and setting: as for `C#Cc1cc(N2CCN(C(=O)c3ccoc3)CC2)n2nc(-c3cccc(Cl)c3)cc2n1`, the figure is -12%; as for `O=C(Nc1ccc(N2CCOCC2)cc1)c1cccc2c(-c3ccc(F)c(F)c3)coc12`, -15%; as for `Nc1ncnc2c1ncn2[C@@H]1O[C@H](CNC(=O)[C@H](N)Cc2cccnc2)[C@@H](O)[C@H]1O`, -2.93%. On the same count and under the same terms, with `OCCN1CCN(c2ncnc3c2ncn3[C@H]2CN(Cc3ccco3)C[C@@H](CO)O2)CC1` the figure was -11.1%. Still for that read-out and setting: with `O=C(C[C@H]1CC[C@@H](NC(=O)c2ccncc2)[C@@H](CO)O1)NCC1CC1` the figure was -5.23%. With `CCNC(=O)C1(C)CCCN(Cc2noc(-c3ccccc3OC)n2)C1` (stereo not drawn), the max response, negative = inhibition was -4.99%.
